Data: PubChem BioAssay AID1347088 (National Center for Advancing Translational Sciences (NCATS), 2019)
Records with an inconclusive call do not appear. A number with no mark means an inactive call. Activity calls are given as the source filed them. Calls follow the shape of the full dose curve.

Test: qHTS for Inhibitors of the Functional Ribonucleoprotein Complex (vRNP) of Lymphocytic Choriomeningitis Arenaviruses (LCMV): Viability assay - Alamar blue signal for LCMV Confirmatory Screen
Conditions: LCMV vRNP confirmatory screen cells; series mostly up to 53.9 µM; viability change, negative = toxic: at the top concentration
In the case of `CCC(c1ccc(O)cc1)C(CC)c1ccc(O)cc1` (centres undefined), the “viability change, negative = toxic” value is reported as 23.8%.
In the case of `CC(O)C(O)[C@H]1CNc2nc(N)[nH]c(=O)c2N1` (some centres undefined), the “viability change, negative = toxic” value is reported as -3.99%.
In the case of `CC12C(=O)OC(=O)C1(C)C1CCC2O1` (centres undefined), the Potency is reported as 8.63 µM (active).
With `CCC(C)c1nccnc1OC` (centres undefined) the “viability change, negative = toxic” value was -4.73% [at 110 µM].
With `NC(=O)N/N=C/c1ccc([N+](=O)[O-])o1` the “viability change, negative = toxic” value was 28.6%.
With `FC(F)(F)c1ccc(C=Cc2nc(COc3ccc(CCCCn4ccnn4)cc3)co2)cc1` the “viability change, negative = toxic” value was 12.2%.
For `Cc1ccc2c(c1)C1CN(C)CCC1N2` (centres undefined), the “viability change, negative = toxic” value was -22.8% [at 19.4 µM].
In the case of `Cc1cnc(NC(=O)C2=C(O)c3ccccc3S(=O)(=O)N2C)s1`, the “viability change, negative = toxic” value is reported as -23.7%.
With `Cc1cccc(-c2[nH]c(C(C)(C)C)nc2-c2ccc3c(c2)OCO3)n1` the Potency was 4.32 µM (active).
In the case of `COc1ccc2c(c1OC)CN1CCc3cc4c(cc3C1C2)OCO4` (centres undefined), the “viability change, negative = toxic” value is reported as -16.3%.
With `Clc1nccc2c1ccc1ccccc12` the “viability change, negative = toxic” value was -18.9%.
With `CCCCCN=C(N)N/N=C/c1c[nH]c2ccc(OC)cc12` the Potency was 9.68 µM (active).
With `N#CC(=C(\N)Sc1ccccc1N)/C(C#N)=C(/N)Sc1ccccc1N` the “viability change, negative = toxic” value was -21.2%.
With `Oc1cc(Cl)ccc1Oc1ccc(Cl)cc1Cl` the Potency was 44.4 µM (active).
With `Cc1ncc([N+](=O)[O-])n1CC(C)O` (centres undefined) the “viability change, negative = toxic” value was -3.13%.
In the case of `CCn1c(-c2nonc2N)nc2cnc(Oc3cccc(NC(=O)c4ccc(OCCN5CCOCC5)cc4)c3)cc21`, the Potency is reported as 24.3 µM (active).
For `Cc1cc2c(C(C)C)c(O)c(O)c(C=O)c2c(O)c1-c1c(C)cc2c(C(C)C)c(O)c(O)c(C=O)c2c1O`, the Potency was 27.3 µM (active).
`CCCCC[C@H](O)/C=C/C=C/C/C=C\CCCC(=O)O` showed a viability change, negative = toxic of -17.3% [at 0.666 µM].
In the case of `CO/C=C(/C(=O)OC)c1ccccc1Oc1cc(Oc2ccccc2C#N)ncn1`, the Potency is reported as 49.8 µM (active).
For `O=C1Cc2cc(CCN3CCN(c4nsc5ccccc45)CC3)c(Cl)cc2N1`, the Potency was “inactive”.
With `COC(=O)c1nc(Cl)c(Cl)nc1N` the Potency was 6.11 µM (active).
With `CC(C)=CCC/C(C)=C/CC/C(C)=C/CC[C@]1(C)CCc2c(C)c(O)c(C)c(C)c2O1` the viability change, negative = toxic was -1.54% [at 6 µM].
In the case of `Fc1ccc(CNc2ncnc3ccc(F)cc23)cc1`, the “viability change, negative = toxic” value is reported as -18.6%.
In the case of `CC(O)(P(=O)(O)O)P(=O)(O)O`, the “viability change, negative = toxic” value is reported as 13.4%.
